Unmarked numbers belong to inactive results.

Chain of UniProt Q6GQQ9 (Q6GQQ9 whole entry): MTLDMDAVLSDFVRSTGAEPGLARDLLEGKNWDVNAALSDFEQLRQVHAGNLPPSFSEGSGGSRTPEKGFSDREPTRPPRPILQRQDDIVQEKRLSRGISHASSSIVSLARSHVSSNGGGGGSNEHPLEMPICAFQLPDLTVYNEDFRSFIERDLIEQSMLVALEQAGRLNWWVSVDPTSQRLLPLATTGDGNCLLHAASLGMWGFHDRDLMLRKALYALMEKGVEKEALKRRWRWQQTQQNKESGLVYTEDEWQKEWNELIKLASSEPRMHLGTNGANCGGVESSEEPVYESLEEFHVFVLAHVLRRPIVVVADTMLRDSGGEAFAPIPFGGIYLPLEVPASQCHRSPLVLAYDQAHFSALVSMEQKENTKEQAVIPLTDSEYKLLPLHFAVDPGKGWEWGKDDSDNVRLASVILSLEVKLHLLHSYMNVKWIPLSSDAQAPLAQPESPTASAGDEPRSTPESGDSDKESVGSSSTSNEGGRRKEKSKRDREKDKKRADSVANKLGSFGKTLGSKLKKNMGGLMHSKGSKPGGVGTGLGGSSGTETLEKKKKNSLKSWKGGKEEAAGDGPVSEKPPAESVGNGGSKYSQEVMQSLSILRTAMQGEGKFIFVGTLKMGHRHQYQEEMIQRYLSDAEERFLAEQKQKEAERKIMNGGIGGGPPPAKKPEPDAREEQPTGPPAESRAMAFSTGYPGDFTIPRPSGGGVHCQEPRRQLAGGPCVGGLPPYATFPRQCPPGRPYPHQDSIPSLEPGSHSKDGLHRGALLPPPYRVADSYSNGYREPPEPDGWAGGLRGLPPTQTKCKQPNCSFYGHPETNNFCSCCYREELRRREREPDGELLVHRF
Chain of UniProt Q4G0A6 (Q4G0A6 whole entry): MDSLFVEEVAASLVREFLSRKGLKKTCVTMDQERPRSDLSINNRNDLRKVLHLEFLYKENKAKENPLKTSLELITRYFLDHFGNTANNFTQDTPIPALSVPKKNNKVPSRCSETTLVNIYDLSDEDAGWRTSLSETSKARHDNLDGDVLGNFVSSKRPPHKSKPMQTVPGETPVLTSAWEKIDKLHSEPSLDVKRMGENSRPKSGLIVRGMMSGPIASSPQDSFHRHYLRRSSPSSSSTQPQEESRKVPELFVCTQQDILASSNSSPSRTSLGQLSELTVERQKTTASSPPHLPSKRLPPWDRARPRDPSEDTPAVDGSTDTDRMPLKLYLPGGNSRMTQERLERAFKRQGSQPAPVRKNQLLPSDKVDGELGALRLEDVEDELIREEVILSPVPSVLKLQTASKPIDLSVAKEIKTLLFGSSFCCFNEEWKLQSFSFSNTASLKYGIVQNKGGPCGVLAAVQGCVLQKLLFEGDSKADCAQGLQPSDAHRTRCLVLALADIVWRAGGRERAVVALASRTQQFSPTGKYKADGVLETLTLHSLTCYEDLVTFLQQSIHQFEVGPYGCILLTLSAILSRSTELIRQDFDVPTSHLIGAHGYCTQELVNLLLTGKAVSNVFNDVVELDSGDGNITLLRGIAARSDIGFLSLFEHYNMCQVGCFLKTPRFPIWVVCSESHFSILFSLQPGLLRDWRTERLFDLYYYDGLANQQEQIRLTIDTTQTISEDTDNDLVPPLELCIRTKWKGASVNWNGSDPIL
Chain of UniProt Q5T2D3 (Q5T2D3 whole entry): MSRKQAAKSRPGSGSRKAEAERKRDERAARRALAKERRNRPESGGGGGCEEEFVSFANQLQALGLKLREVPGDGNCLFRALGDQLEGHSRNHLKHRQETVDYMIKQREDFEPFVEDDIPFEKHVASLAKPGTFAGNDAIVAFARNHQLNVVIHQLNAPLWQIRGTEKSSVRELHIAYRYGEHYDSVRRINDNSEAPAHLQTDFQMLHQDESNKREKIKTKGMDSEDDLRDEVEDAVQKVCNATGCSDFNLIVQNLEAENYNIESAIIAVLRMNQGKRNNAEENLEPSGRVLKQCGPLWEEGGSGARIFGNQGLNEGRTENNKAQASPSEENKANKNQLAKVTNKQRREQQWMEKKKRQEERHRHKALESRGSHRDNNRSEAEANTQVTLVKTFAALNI
Chain of UniProt Q53GS9 (Q53GS9 whole entry): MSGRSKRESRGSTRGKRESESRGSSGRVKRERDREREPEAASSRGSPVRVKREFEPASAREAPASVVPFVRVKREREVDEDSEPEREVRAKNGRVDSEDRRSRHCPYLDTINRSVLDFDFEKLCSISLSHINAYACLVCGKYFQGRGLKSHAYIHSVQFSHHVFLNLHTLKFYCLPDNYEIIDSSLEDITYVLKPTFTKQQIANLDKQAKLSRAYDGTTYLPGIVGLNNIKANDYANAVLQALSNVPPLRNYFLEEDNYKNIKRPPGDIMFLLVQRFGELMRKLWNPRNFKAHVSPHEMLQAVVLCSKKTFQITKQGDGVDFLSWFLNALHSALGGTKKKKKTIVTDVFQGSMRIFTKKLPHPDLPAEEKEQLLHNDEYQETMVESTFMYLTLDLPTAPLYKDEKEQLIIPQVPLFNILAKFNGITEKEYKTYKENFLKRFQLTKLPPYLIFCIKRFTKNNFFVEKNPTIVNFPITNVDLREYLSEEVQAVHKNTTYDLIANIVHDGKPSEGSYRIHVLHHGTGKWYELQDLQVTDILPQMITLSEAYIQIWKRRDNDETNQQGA
Chain of UniProt Q96JH7 (Q96JH7 whole entry): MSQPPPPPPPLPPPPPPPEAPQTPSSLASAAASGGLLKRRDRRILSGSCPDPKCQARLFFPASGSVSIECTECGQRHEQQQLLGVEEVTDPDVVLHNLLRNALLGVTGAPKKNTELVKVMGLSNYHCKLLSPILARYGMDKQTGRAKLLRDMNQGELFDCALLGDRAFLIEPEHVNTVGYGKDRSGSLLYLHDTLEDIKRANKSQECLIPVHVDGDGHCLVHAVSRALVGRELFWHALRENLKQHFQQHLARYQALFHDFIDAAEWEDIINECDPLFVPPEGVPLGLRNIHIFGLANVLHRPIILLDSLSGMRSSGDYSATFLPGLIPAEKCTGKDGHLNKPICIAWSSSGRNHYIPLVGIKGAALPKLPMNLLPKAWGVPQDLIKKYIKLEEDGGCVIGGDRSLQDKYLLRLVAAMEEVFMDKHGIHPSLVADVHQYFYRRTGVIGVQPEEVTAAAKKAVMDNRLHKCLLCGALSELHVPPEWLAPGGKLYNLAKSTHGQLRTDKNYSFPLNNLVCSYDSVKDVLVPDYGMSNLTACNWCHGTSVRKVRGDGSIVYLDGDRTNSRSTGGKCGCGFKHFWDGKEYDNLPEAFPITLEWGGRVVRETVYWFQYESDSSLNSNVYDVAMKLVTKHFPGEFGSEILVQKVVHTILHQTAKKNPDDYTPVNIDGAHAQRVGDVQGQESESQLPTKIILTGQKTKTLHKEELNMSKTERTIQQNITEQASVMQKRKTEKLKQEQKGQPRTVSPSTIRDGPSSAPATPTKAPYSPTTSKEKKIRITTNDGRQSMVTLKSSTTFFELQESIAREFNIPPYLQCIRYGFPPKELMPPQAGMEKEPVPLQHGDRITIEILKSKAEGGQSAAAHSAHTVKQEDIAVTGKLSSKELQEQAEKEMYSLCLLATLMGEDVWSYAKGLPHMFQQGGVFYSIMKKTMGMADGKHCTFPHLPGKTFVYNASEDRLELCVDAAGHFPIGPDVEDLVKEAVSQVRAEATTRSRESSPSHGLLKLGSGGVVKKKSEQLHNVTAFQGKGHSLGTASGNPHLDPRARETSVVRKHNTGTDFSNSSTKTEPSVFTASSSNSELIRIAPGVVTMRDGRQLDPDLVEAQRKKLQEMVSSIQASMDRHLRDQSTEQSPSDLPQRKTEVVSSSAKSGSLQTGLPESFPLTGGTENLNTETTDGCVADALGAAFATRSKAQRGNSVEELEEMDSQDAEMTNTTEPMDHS
Chain of UniProt Q8N6M0 (Q8N6M0 whole entry): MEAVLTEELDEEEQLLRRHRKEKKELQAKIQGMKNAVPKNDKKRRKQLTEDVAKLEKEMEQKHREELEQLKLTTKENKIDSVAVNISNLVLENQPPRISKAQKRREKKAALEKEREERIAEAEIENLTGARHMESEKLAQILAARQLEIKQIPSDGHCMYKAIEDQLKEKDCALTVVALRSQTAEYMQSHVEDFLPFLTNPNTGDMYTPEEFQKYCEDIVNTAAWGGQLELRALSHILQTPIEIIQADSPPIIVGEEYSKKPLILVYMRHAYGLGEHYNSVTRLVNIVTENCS
Chain of UniProt P45974 (P45974 whole entry): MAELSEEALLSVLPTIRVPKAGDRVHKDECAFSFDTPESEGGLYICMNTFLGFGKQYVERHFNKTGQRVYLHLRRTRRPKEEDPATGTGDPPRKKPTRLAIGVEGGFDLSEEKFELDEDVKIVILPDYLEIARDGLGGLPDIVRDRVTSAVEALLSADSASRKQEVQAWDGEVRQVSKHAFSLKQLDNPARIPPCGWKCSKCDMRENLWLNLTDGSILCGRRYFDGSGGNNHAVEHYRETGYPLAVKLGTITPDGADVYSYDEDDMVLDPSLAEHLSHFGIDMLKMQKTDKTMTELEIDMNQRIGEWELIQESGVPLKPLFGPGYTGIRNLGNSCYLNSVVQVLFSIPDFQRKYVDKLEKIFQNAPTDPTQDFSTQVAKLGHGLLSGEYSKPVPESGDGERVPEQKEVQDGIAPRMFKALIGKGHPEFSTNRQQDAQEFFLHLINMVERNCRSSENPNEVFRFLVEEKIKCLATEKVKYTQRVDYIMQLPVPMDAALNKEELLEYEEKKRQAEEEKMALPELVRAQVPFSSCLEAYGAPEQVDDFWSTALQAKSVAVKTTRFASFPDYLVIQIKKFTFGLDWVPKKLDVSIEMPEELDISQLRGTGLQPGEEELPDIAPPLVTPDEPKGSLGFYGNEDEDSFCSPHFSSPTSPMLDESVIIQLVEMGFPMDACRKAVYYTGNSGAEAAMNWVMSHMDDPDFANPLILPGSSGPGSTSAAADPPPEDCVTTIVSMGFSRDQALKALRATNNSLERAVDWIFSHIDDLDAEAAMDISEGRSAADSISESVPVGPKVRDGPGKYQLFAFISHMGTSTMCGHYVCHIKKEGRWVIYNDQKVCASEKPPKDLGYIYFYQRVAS

Compound in the first test: COc1cccc(CN(C)C(=O)CCl)c1
In words: log2 ratio of Biotin-Ahx-Ub-VS probe labelling (compound/DMSO); higher = less target engagement, active = hit call of the paper (q ≤ 0.05, log2 ratio ≤ -1). Conditions: compound concentration: 50uM; treatment time: 3 h. On the procedure: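 Round 2 competitive ABPP in HEK293T lysate. Compounds were tested at 50 and 200 µM for 3 h, followed by Biotin-Ahx-Ub-VS enrichment and diaPASEF LC-MS/MS. Values are the average log2 ratio (compound/DMSO) from an unpaired t-test (n=3 treated, n=26 DMSO).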
On to USP7 (UniProt Q93009), for which the “log2 ratio of Biotin-Ahx-Ub-VS probe labelling” value (shortened to “log2 ratio”) was -0.4.
Same read-out and setting: under COPS5 (UniProt Q92905) stands -0.236; under EIF3H (UniProt O15372), -0.183.
On to USP15 (UniProt Q9Y4E8), for which the “log2 ratio” value is -0.185.
Still for that read-out and setting: the same measure for UniProt Q5T2D3: -0.199; for UCHL5 (UniProt Q9Y5K5): -0.115; for FAM105A (UniProt Q9NUU6): -0.133.
For the target BAP1 (UniProt Q92560), the “log2 ratio” value is -1.22 (active).
The same measure, in the same setting: under VCPIP1 (UniProt Q96JH7) stands -0.139; under PRPF8 (UniProt Q6P2Q9), 0.0579; under USP36 (UniProt Q9P275), -0.0259.
Same read-out and setting: under OTUD6B (UniProt Q8N6M0) stands -0.149; under USP46 (UniProt P62068), -0.277.
Still for that read-out and setting: under USP39 (UniProt Q53GS9) stands -0.0648; under USP4 (UniProt Q13107), -1.18 (active).
Consider ALG13 (UniProt Q9NP73), for which the “log2 ratio” value was 0.312.
OTUD7B (UniProt Q6GQQ9): the “log2 ratio” value is -0.372.
Take UniProt O00487: the “log2 ratio” value is -0.186.
Same read-out and setting: the same measure for USP5 (UniProt P45974): 0.274.
Regarding MINDY4 (UniProt Q4G0A6), the “log2 ratio” value is 0.225.

The same test, now with this note: compound concentration: 200uM; treatment time: 3 h.
As for USP7 (UniProt Q93009), the “log2 ratio” value is -1.53 (active).
As for COPS5 (UniProt Q92905), the “log2 ratio” value is -0.578.
The same measure, in the same setting: under EIF3H (UniProt O15372) stands 0.043; under USP15 (UniProt Q9Y4E8), -0.33.
On the same count and under the same terms, the same measure for UniProt Q5T2D3: 0.0147; for UCHL5 (UniProt Q9Y5K5): -0.295.
Still for that read-out and setting: the same measure for FAM105A (UniProt Q9NUU6): 0.096.
For the target BAP1 (UniProt Q92560), the “log2 ratio” value was -3.29 (active).
On the same count and under the same terms, the same measure for VCPIP1 (UniProt Q96JH7): -0.277; for PRPF8 (UniProt Q6P2Q9): 0.0324; for USP36 (UniProt Q9P275): 0.018.
Still for that read-out and setting: under OTUD6B (UniProt Q8N6M0) stands -0.283.
Still for that read-out and setting: the same measure for USP46 (UniProt P62068): -0.261.
Regarding USP39 (UniProt Q53GS9), the “log2 ratio” value was -0.162.
On to USP4 (UniProt Q13107), for which the “log2 ratio” value was -0.498.
With ALG13 (UniProt Q9NP73), the “log2 ratio” value was 0.0712.
As for OTUD7B (UniProt Q6GQQ9), the “log2 ratio” value was -0.803.
In the case of UniProt O00487, the “log2 ratio” value is -0.459.
Regarding USP5 (UniProt P45974), the “log2 ratio” value is 0.357.
Still for that read-out and setting: under MINDY4 (UniProt Q4G0A6) stands 0.167.

(Values after the supplement of paper PMC11732987, “Enantioselective OTUD7B fragment discovery through chemoproteomics screening and high-throughput optimisation” (Communications Chemistry, 2025).)
